The values below come from PubChem BioAssay (NCATS).

Records with an inconclusive call do not appear. The source made the active and inactive calls. Calls follow the shape of the dose curve; as a rule, active = well fitted curve in the direction sought with a large enough effect; inconclusive = small, poorly fitted or top-dose-only effect, or another doubt; inactive = no such curve, though single readings can be large; an effect the other way counts as inactive or inconclusive.

One test has as its system MCC-13. As to the kind of experiment: qHTS assay to identify novel small-molecules to repurpose for Merkel cell carcinoma treatment (AID 1296009). Also: nearly all actives have a fitted effect of over 60% in size. Conditions: MCC and control cell lines, CellTiter-Glo viability, 72 h; series mostly up to 46 µM. The method, boiled down: (§1)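 Cells were treated for 72 hr at 37 degree celsius with compounds in 8- or 11-point dose response. Viability was read by CellTiter-Glo luminescence, normalized to no-cell (cytotoxicity) and DMSO controls.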
Background: qHTS replaces the single test concentration by a dilution series.

The next test deals with MCC-26. The description is as above. Conditions: MCC and control cell lines, CellTiter-Glo viability, 72 h; series mostly up to 46 µM. In outline: as §1
On the technique in general: Cellular ATP, detected with luciferase, serves as a proxy for viable cell number.

A further test relates to UISO. The description is as above. The settings on record: MCC and control cell lines, CellTiter-Glo viability, 72 h; series mostly up to 46 µM. In outline:
as §1

The next test concerns WaGa. Described as above. Conditions: MCC and control cell lines, CellTiter-Glo viability, 72 h; series mostly up to 46 µM. In outline: as §1
For the next test, the system named is MKL-1. Described as above. The settings on record: MCC and control cell lines, CellTiter-Glo viability, 72 h; series mostly up to 46 µM. The method, boiled down: as §1
A further test has as its system MKL-2. Described as above. The settings on record: MCC and control cell lines, CellTiter-Glo viability, 72 h; series mostly up to 46 µM. The method, boiled down: as §1
The subject of a further test is NIH3T3. The description is as above. The settings on record: MCC and control cell lines, CellTiter-Glo viability, 72 h; at 44.8 µM (top of the series) unless noted. In outline: as §1
The next test deals with CASKI. As to the kind of experiment: Primary qHTS to identify gynecologic anti-cancer compounds using libraries of approved drugs and bioactive compounds (AID 1345084). Also: nearly all actives have a fitted effect of over 55% in size. Conditions: Gynecologic cancer cell panel viability, ATPlite luminescence, 48 h; series mostly up to 57.5 µM. In outline:
(§2)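 Five-concentration response, 48 h; readout is ATP-driven luciferase luminescence.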

The test system of another test is C33A. The description is as above. Conditions: Gynecologic cancer cell panel viability, ATPlite luminescence, 48 h; series mostly up to 57.5 µM. In outline:
as §2
Potency is read from the fitted curve at half-maximal effect.

For `NS(=O)(=O)OC[C@@H]1C[C@@H](n2ccc3c(N[C@H]4CCc5ccccc54)ncnc32)C[C@H]1O`, the Potency in the test on MCC-13 was 5900 nM (active); in the test on MCC-26 it was 2090 nM (active); in the test with UISO, 1180 nM (active); in the test with WaGa it was 1480 nM (active).

`C[C@H](CCC(=O)O)[C@H]1CCC2C3C[C@H](O)[C@@H]4C[C@H](O)CC[C@]4(C)C3CC[C@@]21C` (stereo partly drawn): the Potency entry with MCC-13, in the test on MKL-1, with MKL-2, in the test with UISO and with WaGa was “inactive” throughout. In the test with NIH3T3, the molecule was called inactive.

In the case of `COc1cc(C[C@@H](CO)[C@H](CO)Cc2ccc(O)c(OC)c2)ccc1O`, the Potency result in the test on MCC-13 and with MCC-26 was “inactive” each time. In addition, the Potency in the test with MKL-2 is 16600 nM (active). The result in the test with NIH3T3 was inactive.

Turning to `C=CC1=C(C(=O)O)N2C(=O)[C@@H](NC(=O)C(=NO)c3csc(N)n3)[C@H]2SC1`, the Potency entry with MCC-13, in the test on MKL-1, with MKL-2, in the test on UISO and in the test with WaGa was “inactive” each time. The outcome in the test with NIH3T3 was inactive.

For the molecule `O=C(NNC(=O)c1ccc(CNS(=O)(=O)c2ccc(F)c(Cl)c2)cc1)c1ccccc1`, the Potency entry with MCC-13, in the test on MKL-1, in the test with MKL-2, in the test with UISO and with WaGa was “inactive” throughout. In addition, in the test with NIH3T3, the call was inactive.

For `COc1ccc2cc([S+]([O-])Cc3ncc(C)c(OC)c3C)nc2c1`, the Potency entry with MCC-13, in the test on MCC-26, with MKL-1 and in the test with WaGa was “inactive” throughout.

Regarding `COc1cccc2c1C(=O)c1c(O)c3c(c(O)c1C2=O)C[C@@](O)(C(=O)CO)C[C@@H]3O[C@H]1C[C@H](N)[C@@H](O)[C@H](C)O1`, the Potency is 5900 nM (active) in the test with MCC-13, 2350 nM (active) with MCC-26, 166 nM (active) with MKL-1 and 93.5 nM (active) with WaGa.

Take `C[C@@H]1C(=O)O[C@H]2CC34[C@H]5C[C@@H](C(C)(C)C)C36[C@H](OC(=O)[C@@H]6O)O[C@@]4(C(=O)O5)[C@]21O` (stereo partly drawn): the Potency result in the test on MCC-13, in the test on MCC-26 and with UISO was “inactive” each time. For the same molecule, the outcome in the test with NIH3T3 was inactive.

Take `CCCCCCCCc1ccc(CCC(N)(CO)CO)cc1`: the Potency entry in the test on MCC-13, in the test with MCC-26 and in the test with WaGa was “inactive” throughout.

In the case of `N#CC(=Cc1ccc(O)c(O)c1)C(=O)NCc1ccccc1`, the Potency result in the test with MCC-13, in the test with MCC-26 and in the test on MKL-2 was “inactive” throughout.

Take `CC(=O)ON=C1C(c2c(O)[nH]c3cc(Br)ccc23)=Nc2ccccc21`: the Potency result in the test with MCC-13, in the test with MCC-26 and with MKL-2 was “inactive” throughout.

On to `O=C(c1ccc(F)cc1)N1CCC[C@H](c2nc(-c3ccc(F)cc3)no2)C1`, for which the Potency entry in the test with MCC-13, in the test with MKL-1, in the test with MKL-2, in the test on UISO and in the test on WaGa was “inactive” in each case. In addition, in the test on NIH3T3, the molecule was classed as inactive.

Regarding `C=CC(=O)Nc1cc(NC(=O)c2ccc(C)c(NC(=O)c3ccno3)c2)cc(C(F)(F)F)c1`, the Potency result in the test with MCC-13 and in the test with MCC-26 was “inactive” throughout. For the same molecule, the Potency in the test on WaGa was 18700 nM (active).

As to `C[C@H](NC(=O)C(C#N)=Cc1cccc(Br)n1)c1ccccc1`, the Potency entry with MCC-13, in the test with MCC-26, in the test with MKL-1 and with WaGa was “inactive” in each case.

Turning to `CCC(C(=O)O)C1CCC(C)C(C(C)C(O)C(C)C(=O)C(CC)C2OC3(C=CC(O)[C@@]4(CC[C@](C)(C5CC[C@@](O)(CC)C(C)O5)O4)O3)C(C)CC2C)O1` (stereo partly drawn), the Potency in the test on MCC-13 is 10500 nM (active); in the test on MKL-1, 2960 nM (active); in the test with MKL-2 it was 3320 nM (active); in the test on UISO it was 3720 nM (active); with WaGa, 2960 nM (active).

As to `C=C(C)[C@@H]1CC[C@]2(C(=O)O)CC[C@]3(C)[C@H](CC[C@@H]4[C@@]5(C)CC[C@H](O)C(C)(C)[C@@H]5CC[C@]43C)[C@@H]12`, the Potency entry in the test with MCC-13, in the test with MKL-1, in the test with MKL-2, in the test with UISO and in the test on WaGa was “inactive” in each case.

As to `CC(C)(O)CC[C@@H](O)[C@](C)(O)[C@H]1CC[C@@]2(O)C3=CC(=O)[C@@H]4C[C@@H](O)[C@@H](O)C[C@]4(C)[C@@H]3CC[C@]12C`, the Potency entry in the test on MCC-13, with MKL-1, with MKL-2, in the test on UISO and in the test with WaGa was “inactive” each time.

With `Cn1cnc(=N)c2[nH]cnc21`, the Potency in the test on MCC-13 is 14800 nM (active); with MKL-1, 7430 nM (active); in the test on MKL-2 it was 209 nM (active); with UISO, 5260 nM (active); in the test with WaGa it was 296 nM (active).

As for `CS(=O)(=O)N1CCc2c(-c3cnc(N)nc3)nc(N3CCOCC3)nc21`, the Potency result with MCC-13, in the test with MKL-1 and with MKL-2 was “inactive” throughout. Further, the Potency in the test on CASKI is 2000 nM (active).

For the molecule `CN[C@H](CC(C)C)C(=O)N[C@H]1C(=O)N[C@@H](CC(N)=O)C(=O)N[C@@H]2C(=O)N[C@H]3C(=O)N[C@H](C(=O)N[C@H](C(=O)O)c4cc(O)cc(O)c4-c4cc3ccc4O)[C@H](O)c3ccc(c(Cl)c3)Oc3cc2cc(c3O[C@@H]2O[C@H](CO)[C@@H](O)[C@H](O)[C@@H]2O[C@H]2C[C@](C)(N)[C@H](O)[C@H](C)O2)Oc2ccc(cc2Cl)[C@H]1O`, the Potency entry with MCC-13, in the test with MKL-1, in the test on MKL-2, in the test with UISO and with WaGa was “inactive” each time.

Take `CN(C)CC(=O)N1CCC(c2ccc(NC(=O)c3ncc(C#N)[nH]3)c(C3=CCCCC3)c2)CC1`: the Potency result with MCC-13, with MKL-2, in the test with UISO, in the test on C33A and with CASKI was “inactive” each time.

As for `COc1ccc(S(=O)(=O)Nc2cc(-c3c(O)ccc4ccccc34)c(O)c3ccccc23)cc1`, the Potency entry in the test with MCC-13 was “inactive”. The Potency is 26400 nM (active) in the test on MKL-2 and 166 nM (active) in the test with UISO. Moreover, the outcome in the test on NIH3T3 was inactive.

Turning to `CCCCCCCN(CC)CCCC(O)c1ccc(NS(C)(=O)=O)cc1` (stereo not drawn), the Potency result in the test with MCC-13, in the test with MKL-1, in the test on MKL-2, in the test on UISO and in the test on WaGa was “inactive” throughout.

As for `OC[C@@H](O)[C@@H](O)[C@H](O)[C@@H](O)CO`, the Potency entry in the test with MCC-13, with MKL-1, with MKL-2, in the test on UISO and with WaGa was “inactive” in each case.

`N#CC(=C(O)c1ccc(Cl)cc1Cl)c1nc2cc(Cl)ccc2c(=O)[nH]1`: the Potency result with MCC-13, in the test with MKL-1, with MKL-2, with UISO and with WaGa was “inactive” each time.
